Over roughly 140,000 sequences, “enrichment ratio after two sorts for PhoP signalling” has its median near 0; the highest 2% begin near 11. What follows is part of a selection rich in the highest values, with near analogues and random picks from the rest.
B1: PhoQ; a variant is named by its letters at X, in order, P23837 (parent)
chain: MKKLLRLFFPLSLRVRFLLATAAVVLVLSLAYGMVALIGYSVSFDKTTFRLLRGESNLFYTLAKWENNKLHVELPENIDKQSPTMTLIYDENGQLLWAQRDVPWLMKMIQPDWLKSNGFHEIEADVNDTSLLLSGDHSIQQQLQEVREDDDDAEMTHSVAVNVYPATSRMPKLTIVVVDTIPVELKSSYMVWSWFIYVLSANLLLVIPLLWVAAWWSLRPIEALAKEVRELEEHNRELLNPATTRELTSLVRNLNRLLKSERERYDKYRTTLTDLTHSLKTPLXXLQXXLRSLRSEKMSVSDAEPVMLEQISRISQQIGYYLHRASMRGGTLLSRELHPVAPLLDNLTSALNKVYQRKGVNISLDISPEISFVGEQNDFVEVMGNVLDNACKYCLEFVEISARQTDEHLYIVVEDDGPGIPLSKREVIFDRGQRVDTLRPGQGVGLAVAREITEQYEGKIVAGESMLGGARMEVIFGRQHSAPKDE

Variants of: B1
Assay: enrichment ratio after two sorts for PhoP signalling (ratio (wild type AVST 3.29)); higher = more functional
Conditions: with PhoP (E. coli)

Variant | enrichment ratio
SYPA | ≤ 0.25
GNSM | 10.6
GISM | 18.4
GILA | 11.3
GILQ | 17.5
GIAS | 14.2
GIAT | ≤ 0.25
GISF | 8.06
GITA | 7.39
GNAS | 4.84
GNLQ | 5.83
GIYI | 0.548
GIWI | ≤ 0.25
EYAS | ≤ 0.25
LGCH | ≤ 0.25
TLYV | 0.293
LEIN | ≤ 0.25
EYMV | ≤ 0.25
RHQP | ≤ 0.25
GNME | ≤ 0.25
GICE | 6.08
GIME | 13.3
DICD | ≤ 0.25
EHLY | ≤ 0.25
FVVK | ≤ 0.25

Variant | enrichment ratio
ASSF | 11.3
ASGR | ≤ 0.25
VRSM | ≤ 0.25
ASQM | 2.47
ASSM | 19.3
KSSF | ≤ 0.25
VGAL | 0.829
GWCN | ≤ 0.25
SGML | 17.4
SNML | 15.9
SYML | 0.252
SMML | 14.5
SGEL | ≤ 0.25
TIML | 2.74
SWML | ≤ 0.25
KYML | ≤ 0.25
NMML | ≤ 0.25
STML | 13.4
HEML | ≤ 0.25
AVQL | ≤ 0.25
YNMI | 0.268
IVRK | ≤ 0.25
TQMH | 9.69
IKMM | ≤ 0.25
WGHD | ≤ 0.25

Variant | enrichment ratio
SQFI | ≤ 0.25
RPFT | ≤ 0.25
SAML | 16.5
SIML | 6.65
SLML | 7.15
IIML | ≤ 0.25
SCML | 11.2
SPML | ≤ 0.25
SSML | 23.6
SAKL | ≤ 0.25
SRML | 4.3
HYKH | ≤ 0.25
GCEP | ≤ 0.25
RQGY | ≤ 0.25
QQNM | 16.3
FVWN | ≤ 0.25
QQRM | ≤ 0.25
QSQN | ≤ 0.25
QLWN | ≤ 0.25
QTWN | 16.8
QTWI | 3.53
IQNM | ≤ 0.25
QGWN | 16.6
FFWN | ≤ 0.25
QSWN | 21.4

Variant | enrichment ratio
FTWN | ≤ 0.25
QVFE | ≤ 0.25
EYFQ | ≤ 0.25
FTGV | ≤ 0.25
FFRA | ≤ 0.25
LYHH | ≤ 0.25
EIFG | ≤ 0.25
FCWL | ≤ 0.25
KAWN | ≤ 0.25
QPWL | ≤ 0.25
FPWN | ≤ 0.25
QQWN | 13.8
MAWI | 8.24
NAWN | ≤ 0.25
MAWN | 23.5
MAWL | 12
QSWL | 11.6
TPWN | ≤ 0.25
QRWL | ≤ 0.25
YELN | 2.61
KINA | ≤ 0.25
IDLY | ≤ 0.25
SGPA | ≤ 0.25
TVIM | ≤ 0.25
ALLC | 1.19

Variant | enrichment ratio
SWSV | ≤ 0.25
LKFM | ≤ 0.25
FEFH | ≤ 0.25
QIYN | 20.5
QVWL | 1.05
QPWN | ≤ 0.25
QQWL | 11.7
QQEL | ≤ 0.25
QQQL | ≤ 0.25
QQNL | 14.9
QQRL | ≤ 0.25
QRYN | ≤ 0.25
QRWN | ≤ 0.25
QIWN | 27.2
QEYN | ≤ 0.25
LCAS | ≤ 0.25
AWQV | ≤ 0.25
QRPC | ≤ 0.25
IARV | ≤ 0.25
HCSE | ≤ 0.25
YKNC | ≤ 0.25
HYGG | ≤ 0.25
ESAV | 2.02
LFIM | ≤ 0.25
WQAC | ≤ 0.25

Variant | enrichment ratio
MMIC | ≤ 0.25
TQCV | 10.8
DWCG | ≤ 0.25
TQCA | 17.6
TQCS | 15.1
TQCE | 87.9
TQNE | ≤ 0.25
TQIE | ≤ 0.25
TQPI | ≤ 0.25
FQCG | 1.7
TQAI | 3.21
TQCP | ≤ 0.25
TQCG | 14.9
HAWL | ≤ 0.25
SAVY | 1.85
QKIT | ≤ 0.25
GSFP | ≤ 0.25
DITR | ≤ 0.25
PWHF | ≤ 0.25
MSDL | ≤ 0.25
NNLP | ≤ 0.25
RETI | ≤ 0.25
HCYR | ≤ 0.25
RHMQ | ≤ 0.25
WQYV | ≤ 0.25

Variant | enrichment ratio
RTWF | ≤ 0.25
TQCK | 1.24
TQYS | 12.5
TQCL | 12.5
TQYK | ≤ 0.25
FQCQ | ≤ 0.25
SQYS | ≤ 0.25
TQCQ | 27.8
TQQP | ≤ 0.25
TQCI | 16
TQEL | ≤ 0.25
TQTH | 6.85
TQRL | ≤ 0.25
WRPN | ≤ 0.25
GCIS | 2.07
PPWA | ≤ 0.25
HQSY | ≤ 0.25
RKAR | ≤ 0.25
MEHS | ≤ 0.25
EHIP | ≤ 0.25
TQSK | ≤ 0.25
RNCT | ≤ 0.25
TQSA | 19.8
WQCT | ≤ 0.25
TQWA | 17.1

Variant | enrichment ratio
NQYE | ≤ 0.25
NVSA | ≤ 0.25
TQWI | 1.91
TQCT | 12.5
TQYE | 35.7
TQYI | ≤ 0.25
HDSA | ≤ 0.25
GFAI | ≤ 0.25
GLPN | ≤ 0.25
GAFM | ≤ 0.25
EVEQ | ≤ 0.25
FEQI | ≤ 0.25
YIWG | ≤ 0.25
TQTG | 5.83
TQSI | 11.7
TQRK | ≤ 0.25
WSSI | ≤ 0.25
TEFF | 6.49
MCRI | ≤ 0.25
TEVE | 11.6
HPLE | ≤ 0.25
MEVE | ≤ 0.25
MELE | ≤ 0.25
TEYE | ≤ 0.25
TELE | 11.2

Source: a collection of fitness landscapes (doi:10.1126/science.1257360)
